Bioassay records as filed in PubChem.
Only some compounds are listed: those with a hit (about 2.8% of all), similar ones and a draw of the others.
MsrA inh: inhibits bovine methionine sulfoxide reductase A; inhibition, % at 15.5 µM; 360,000 tested, 0.75% active; purified bovine MsrA, absorbance read-out;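 also: 0% = vehicle wells with enzyme and 100% = reference inhibitor wells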
rCAG RNA binder: binds r(CAG) RNA repeats; AID 651821; inhibition, % at 3 µM; r(CAG) RNA repeat, TO-PRO-1 dye displacement fluorescence; 370,000 tested, 1.3% active;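 active = inhibition above the plate cutoff, the mean of all test compounds on that plate plus 3 SD, cut at about 35% in these data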;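 also: 0% = DMSO alone and 100% = 100 µM mitoxantrone as full dye displacement; higher means more dye released from RNA so lower well fluorescence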
sPLA2-III inh: Inhibits HGIII-sPLA2 liposome hydrolysis, primary screen | Q9NZ20 | QFRET BODIPY PC-A2 liposome hydrolysis, fluorescence | AID 743126 | inhibition, % at 12.2 µM | 370,000 tested, 0.56% active;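 active = inhibition above mean plus 3 SD of compounds lying within the high and low control bounds, cut at about 19% in these data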;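 also: 0% = median of test compound wells and 100% = no enzyme DMSO wells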
Target sequence (Q9NZ20 whole entry, looked up): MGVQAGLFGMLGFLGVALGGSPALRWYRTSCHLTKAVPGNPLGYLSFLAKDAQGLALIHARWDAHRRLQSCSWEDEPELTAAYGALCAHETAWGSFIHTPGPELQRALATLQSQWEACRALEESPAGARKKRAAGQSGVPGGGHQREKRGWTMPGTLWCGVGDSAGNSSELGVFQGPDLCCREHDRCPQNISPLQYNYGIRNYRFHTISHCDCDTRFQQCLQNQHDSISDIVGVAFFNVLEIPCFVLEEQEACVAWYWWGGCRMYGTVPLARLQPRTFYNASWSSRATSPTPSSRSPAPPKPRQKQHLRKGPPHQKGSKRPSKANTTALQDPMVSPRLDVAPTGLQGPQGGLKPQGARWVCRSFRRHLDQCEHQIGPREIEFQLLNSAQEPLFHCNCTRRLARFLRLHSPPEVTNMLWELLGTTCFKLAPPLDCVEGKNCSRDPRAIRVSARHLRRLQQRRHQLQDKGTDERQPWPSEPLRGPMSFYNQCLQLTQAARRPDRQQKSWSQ
bovine MsrA act: bovine methionine sulfoxide reductase A activation; activation, % at 10.6 µM; purified bovine MsrA, absorbance read-out; 360,000 tested, 0.3% active; in the data active = activation above about 7.5%;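 also: 0% = vehicle and 100% = reference activator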
MsrA inh confirm: confirmation of bovine MsrA inhibitors; inhibition, % at 15.5 µM; AID 651822; purified bovine MsrA, absorbance read-out; shares compounds with MsrA inh; 2,300 tested, 41% active;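 also: coupled to thioredoxin reductase with NADPH and selenocystamine and DMSO as substrate; 0% = vehicle only and 100% = full effect of reference inhibitor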
* = called active by the depositor; x = not tested or not shown. Rule as the data show it, unless noted: active = inhibition above about 4.5%; inactive = the rest.

SMILES	MsrA inh	rCAG RNA binder	sPLA2-III inh	bovine MsrA act	MsrA inh confirm
COC(=O)c1nc(-c2ccc(C)cc2)oc1N(C)C	4.8*	-6	6	-4	2
COc1ccc(/C=C(/NC(=O)c2ccc(Br)o2)C(=O)Nc2cccc(C(=O)O)c2)cc1	5.7*	9	13	-6	4
O=C(NNC(=O)c1ccc2ccccc2c1)c1ccc(Cl)c(Cl)c1	1	3	-7	-3	x
Cc1cc2ccccc2c(=O)n1CC(=O)NCC(=O)N1CCN(c2ccccc2F)CC1	1	-1	3	-1	x
COc1cc(OC)cc(C(=O)NCCSC2CCCCC2)c1	-1	-4	0	-2	x
COc1ccc(NC(=O)c2cccn(CC=C(C)C)c2=O)cc1	4.7*	-7	-5	-5	2
CC(C)(C)CN1C(=O)C(=O)NC[C@@H]1CC1CCCCC1	-1	2	-1	-15	x
Nc1ccc(CC(N)c2csc(Nc3cc(Oc4ccccc4)ncn3)n2)cc1 (configuration not stated)	0	11	15	-2	x
O=C(Nc1c2c(nn1-c1cccc(Cl)c1)CS(=O)(=O)C2)C1CC1	-1	-1	3	-3	x
CCOC(=O)/C(C#N)=C/Nc1ccccc1NS(=O)(=O)c1cccc(C(C)=O)c1	6.0*	24	-8	-3	3
Cc1ccn(C(=O)c2ccc(NC(=O)C3CC3)cc2)n1	0	-4	-3	-16	x
CCCCCC(=O)N1C[C@@H](O)[C@H](n2cc(-c3ccc(F)cc3)nn2)C[C@@H]1c1ccc(C)cc1	1	8	-18	-1	x
CC(=O)Nc1cc(OC(C)=O)c2nonc2c1OC(C)=O	28*	1	7	5	-1
O=S(N1CCCCC1)C12CC3CC(CC(C3)C1)C2 (configuration not stated)	-1	-4	3	-4	x
CC[C@@H]1C=C(C(=O)O)[C@H](c2ccc3c(c2)OCO3)N1S(=O)(=O)c1ccc(C)cc1	-2	7	7	-2	x
O=C(N/N=C/c1ccc(Br)o1)/C(=C/c1ccc([N+](=O)[O-])cc1)NC(=O)c1ccccc1	5.3*	26	-10	-3	3
O=C(N/N=C/c1ccc(N2CCCC2)c([N+](=O)[O-])c1)c1cccnc1	7.5*	4	5	-4	5.5*
COc1c(O)ccc(/C=N\NC(=O)c2ccc3c(c2)OCO3)c1[N+](=O)[O-]	8.1*	1	-1	-4	4.9*
CCN=C1S/C(=C\c2ccc(O)c(OCC)c2)C(=O)N1CC	3	10	-17	-1	x
Cc1ccccc1/C=N/n1c(C2CCCCC2)n[nH]c1=S	14*	4	11	-2	12*
Cc1ccc(/C=N/NC(=O)CSc2nc3ccccc3c(=O)n2-c2ccccc2C)s1	1	5	-5	-3	x
O=C(O)c1ccc2c(=O)n3c(nc2c1)/C(=C/c1ccc(F)cc1)CC3	5.5*	10	9	-2	4
CCCCn1c(N)c(N(CCOC)C(=O)c2oc3ccc(Br)cc3c2C)c(=O)[nH]c1=O	-1	8	-6	-9	x
COc1cc(/C=C/C(=O)OC(C)C(=O)Nc2c(C)n(C)n(-c3ccccc3)c2=O)ccc1O (configuration not stated)	5.9*	-2	12	-7	3
O=C(N/N=C/c1cccn1-c1ccc(O)cc1)c1cccc2ccccc12	5.2*	8	-16	0	3
SMILES	MsrA inh	rCAG RNA binder	sPLA2-III inh	bovine MsrA act	MsrA inh confirm
O=C(Nc1ccc(F)cc1)/C(=C1/CCCCCN1)[N+](=O)[O-]	6.4*	-1	3	3	3
CN(C)CCNC(=O)C(c1ccccc1)c1ccccc1	0	-1	-2	-3	x
N#Cc1nc(-c2cccc3ccccc23)oc1NCC1CCCO1 (configuration not stated)	2	8	5	0	x
COc1ccccc1NC=C1C(=O)OC2(CCCCC2)OC1=O	2	-1	-1	-2	x
CN(C)c1oc(-c2cccs2)nc1C#N	4.9*	-3	4	-6	3
COC(=O)COc1ccc(/C=C2/NC(=O)N(CC(=O)OC)C2=O)cc1	5.5*	1	-2	-4	5.4*
CCCC1S/C(=N/N=C/c2ccco2)NC1=O (configuration not stated)	4.7*	1	7	-4	6.6*
O=c1nc(N2CCOCC2)nc(N/N=C/c2ccc3c(c2)OCO3)[nH]1	5.5*	4	2	-2	2
Cc1ccc(S(=O)(=O)c2c(N)n(NC(=O)c3ccco3)c3nc4ccccc4nc23)cc1	4.8*	20	-11	0	2
O=C(N/N=C/c1ccc([N+](=O)[O-])cc1)c1ccc(NS(=O)(=O)c2cccs2)cc1	5.4*	17	-11	-4	6.3*
Cn1cnnc1Sc1ccc(/C=C/C(=O)c2ccc(O)cc2)cc1[N+](=O)[O-]	5.7*	4	5	-12	3
CC1(C)CC(=O)c2sc(NS(C)(=O)=O)nc2C1	6.6*	-1	-1	-5	4
CCN(CC)c1ccc(/C=N/NC(=O)CCC(=O)NCc2ccccc2)c(O)c1	4.7*	6	5	-17	4.8*
COc1ccc(-c2cc(C(F)F)n3ncc(C(=O)n4ccnc4C)c3n2)cc1	4.7*	2	25*	-10	11*
CC(C)(C)C(=O)Nc1ccc(C(=O)NNC(=O)c2ccccc2)cc1	0	-3	0	-9	x
CCC(C)OC1OC(CO)C(O)C(O)C1NC(C)=O (configuration not stated)	0	3	-1	-15	x
COCCCNC(=O)C(=O)N/N=C/c1cc2c(cc1Br)OCO2	5.0*	-4	-2	-3	3
C[C@@H](C(=O)Nc1ccccc1N1CCOCC1)N1C(=O)C2CCCCC2C1=O (some centres not stated)	0	1	10	-8	x
CCC1=[N+](C)CCn2c(C)ccc21	6.5*	2	5	-3	4
CCOC(=O)C1=C(c2ccccc2)N=c2s/c(=C\c3cc(OC)c(OC)c(OC)c3)c(=O)n2C1c1cccs1 (configuration not stated)	0	5	-4	-11	x
CCN(CC)c1ccc(C=Nc2cccnc2Cl)c(O)c1	5.5*	-6	4	-5	6.6*
COc1cc(/C=N/NC(=O)c2ccc(NS(=O)(=O)c3cccs3)cc2)cc(OC)c1O	6.5*	8	-13	-5	6.4*
C=CCNc1nc(N)c(C(=O)Nc2cc(C)on2)s1	6.2*	-3	6	-6	3
O=C(O)CCSc1ccc([N+](=O)[O-])cc1[N+](=O)[O-]	5.4*	2	2	-12	3
Cc1cc(C)c2c(c1)OC(=O)CC2c1ccccc1C (configuration not stated)	0	4	-2	-1	x
NS(=O)(=O)c1ccc(NC(=O)CN2CCN(S(=O)(=O)c3ccc(F)cc3)CC2)cc1	-2	8	-1	7	x
COc1cc(/C=C(\C#N)c2ccccn2)ccc1OCC(=O)Nc1ccc(Br)cc1	0	-2	-2	-3	x
COCCNC(=O)/C(C#N)=C/c1ccc(SC)cc1	4.7*	-4	7	-3	4
O=C(CCc1nc2ccccc2[nH]1)N1CCN(C(=O)c2ccco2)CC1	0	2	-6	0	x
CC(=C/c1ccco1)/C=N/NC(=O)c1nnn(-c2nonc2N)c1CN(C)C	7.7*	5	-1	-5	5.4*
